# Measurements from ChEMBL document CHEMBL3988442, “University of Dundee, Small-Polar-MMV Screening Library” (2021).
# Hit rate of the full screen: of about 48,000 compounds, about 13,000 (27%) showed an effect of 50% or more. The list shows a part of the results.
# System: Wolbachia pipientis
# Test: Anti-Wolbachia Cell-Based Screen
# Assay type: functional
# Parameters: scale not given: in the data most compounds retested in dose-response had high values
# Conditions: 5 µM
row,SMILES,Percent Effect [%]
1,N#CC1(C(=O)Nc2ccc(OC(F)F)cc2)CCCC1,-4.632
2,COc1cccc(N2CCN(Cc3cccc(CCN)c3)CC2=O)c1,112.7
3,CCc1cc(C(F)(F)F)c2c(C)nn(CC(=O)O)c2n1,-1.783
4,Cn1cnc2c1CCN(Cc1nc(-c3ccsc3)no1)C2,-4.856
5,CSCc1nc(CNC(=O)C2CCCN(CC(N)=O)C2)cs1 (stereo not given),-6.144
6,CC(C)CN1CCC2(Cc3ccccc3NC2=O)C1 (stereo not given),2.79
7,CC1CCCCN1C(=O)c1ccc2c(c1)OCCCO2 (stereo not given),-1.264
8,Cl.Cl.O[C@@H]1C[C@@](CNCC2CCCC2)(COc2cccnc2)C[C@@H]1O,-14.64
9,COc1c(CNC(c2ccc(F)cc2)c2nccn2C)c(C)nn1C (stereo not given),-17.53
10,CC(=O)N1CC[C@H]2OCC[C@@]2(C(=O)NCc2cnc(C)cn2)C1,98.12
11,Cc1ncc2c(n1)CN(Cc1cccc3c1OCCO3)CC2,-20.45
12,COCCN1C(=O)[C@H]2CC[C@@H]1CN(C(=O)COc1ccc(F)c(Cl)c1)C2,1.148
13,Cc1cc(Cn2cc(C#N)c(=O)c3ccccc32)no1,6.304
14,O=C(C1CCCC1)N1CCCC(c2nc(O)cc(-c3ccncc3)n2)C1 (stereo not given),85.76
15,COCCN1CCC2(COCc3c(C)nc(N4CCOCC4)nc32)C1.O=C(O)C(F)(F)F (stereo not given),8.185
16,CC(=O)N1CCC2(CC1)c1ncc(-c3ccccc3)n1CCN2C(C)=O,23.35
17,CC(C)(C)c1noc(CN2CCN(C(=O)c3ccco3)CC2)n1,-32.87
18,C[C@@H]1CN(Cc2cc(C3CCCCC3)no2)CC[C@@]1(O)C1CC1,9.24
19,CC(=O)N1CCN(Cc2ccc(C(F)(F)F)cc2F)CC(O)C1 (stereo not given),-3.674
20,CCO[C@@H]1CO[C@@]2(CCCN(C(=O)c3ccc(OC)c(F)c3)C2)C1,-6.158
21,COc1ccc(-n2ccc(C(=O)NCCN3CCCC(C)C3)n2)cc1 (stereo not given),109.8
22,O=CO.c1cc2nccc(CC3CCCN(C4CCOCC4)CC3)c2cn1 (stereo not given),113.5
23,CCC(CNC(=O)CNC(C)=O)Oc1cccc(F)c1 (stereo not given),-13.27
24,Cc1nn(C)c(C)c1CN1CCCC(c2ccc(C(=O)O)cc2)C1 (stereo not given),16.04
25,CCc1nn(C)c(Cl)c1CN1CCN(c2ccc(Cl)nn2)CC1,-2.423
26,CCN1CCOC(CNc2nccc(OC)n2)C1 (stereo not given),1.918
27,Cn1cc(-c2cc(C(F)(F)F)n(CCCN)n2)cn1,106

row,SMILES,Percent Effect [%]
1,O=C(c1cn[nH]c1)N1CCC2(CCCN(Cc3ccc(F)c(F)c3)C2)C1 (stereo not given),-7.691
2,Nc1nc(CN2CCCC(Cn3cncn3)C2)nc2ccccc12 (stereo not given),-7.621
3,Cn1cc(-c2ncc3c(c2C(=O)O)CCN(CC2CCOC2)C3)cn1 (stereo not given),111.7
4,Cc1nc(-c2ccccc2)sc1CNC1CCc2ncnn2C1 (stereo not given),88.63
5,Cn1cc(CCNC(=O)NCc2nnc3n2CCC3)cn1,-8.052
6,COc1cccc(C2CCN(c3ccc4cc[nH]c4n3)C2)c1OC (stereo not given),-24.45
7,CC(O)CN1CC(C)(C)CN(C(=O)CCc2ccccc2)CC1=O (stereo not given),108.2
8,COCc1nc(N2CCC(CCO)CC2)c2cnn(C)c2n1,-4.999
9,CO[C@H]1CN(C(C)C)C[C@@H]1NC(=O)c1cc(-c2ccccc2O)n[nH]1,3.341
10,CCc1noc(C)c1C(=O)N1CCCC1c1c(C)nn(C)c1OC (stereo not given),-9.828
11,N#Cc1cccnc1NCCNC(=O)NCCSC(F)(F)F,18.52
12,CCNS(=O)(=O)c1ccc(C)c(C(=O)N(C)Cc2ccccc2C)c1,-10.61
13,COc1ccc2c3c1CN(S(C)(=O)=O)CC3=CC(C)(C)CO2,106.6
14,COc1ccc(CC(=O)N2CC[C@@H](OC)[C@@H]2Cc2cccnc2)cc1.O=C(O)C(F)(F)F,135
15,CC(C)CC(=O)N1CC[C@@H]2CN(CC(=O)N(C)C)S(=O)(=O)[C@@H]2CC1,-34.28
16,Cc1cc(S(=O)(=O)NCC[S+](C)[O-])c(F)cc1F (stereo not given),90.6
17,N#CCCCS(=O)(=O)N1CCC(CSc2ccccc2)C1 (stereo not given),-3.001
18,N#Cc1cccc(CNCCNC(=O)Cc2cccc(F)c2)c1,98.51
19,CCc1cnc(CCNS(C)(=O)=O)s1,96.32
20,Cc1ccc(NC(=O)N2CCN(Cc3noc(C4CC4)n3)CC2)cc1,4.61
21,N#Cc1cc(F)ccc1Cn1cncn1,9.511
22,Cc1nc(C2CCCNC2)cc(N(C)CCc2cn[nH]c2)n1 (stereo not given),4.214
23,CS(=O)(=O)Cc1nc(CCc2ccccc2)nn1-c1ccccn1,-12.46
24,COCCN1CCO[C@@H]2CN(C(=O)c3ccc4[nH]ccc4c3)CC[C@@H]2C1,-49.46
25,CN(C(=O)c1ccc(-n2ncc(C#N)c2N)cc1)C1CCCC1,106.6
26,COc1ccc(C(C#N)NC(=O)CC2=CCCCC2)c(OC)c1 (stereo not given),-6.467
27,CSC(C)(C)CNC(=O)Nc1cccc(-c2nccn2C)c1,-14.94

row,SMILES,Percent Effect [%]
1,C[C@@H]1CN(CCCOc2ccc(F)cc2)CC[C@@]1(O)C1CCOCC1,97.34
2,O=C(O)C(F)(F)F.O=S(=O)(C1CC1)N1CC[C@@H](OCC2CC2)[C@@H]1Cc1ccncc1,-7.9
3,O=C(CO)N1CCC(F)(F)C2(CCN(c3ccccc3)C2)C1.O=C(O)C(F)(F)F (stereo not given),5.936
4,Cc1nn(C)c(C)c1CN(C)c1nc(C2CCCC2)nc2c1cnn2C,74.08
5,COCc1nn(CC2CC2)c2c1CN(C(=O)c1ccno1)CC2,1.769
6,CCCC1CN(CC(C)C)C(=O)c2cccnc2O1 (stereo not given),72.42
7,CN(C)C(=O)c1cc2c(s1)CCN(C(=O)CCCN1CCCCC1)C2,-52.48
8,CC(C)(C)n1ncc2c(=O)n(CC(=O)NCc3ccccc3Cl)cnc21,3.164
9,Cc1cn(CC(=O)NC2CCN(C(=O)C3CC3)CC2)c2ccccc12,4.79
10,Cc1cccc(CN2C[C@@H](CN3CCCN(C)CC3)[C@@H](CO)C2)n1,16.72
11,COc1c(NS(=O)(=O)c2cc(C)ccc2C)c(C)nn1C,9.711
12,Cc1ccc(C)c(C(=O)CN2C(=O)c3ccccc3CS2(=O)=O)c1,-17.22
13,COc1ccccc1CC1CCCN(C(=O)c2nccnc2N)C1 (stereo not given),7.342
14,CC1=N[C@@]2(CC[C@@H]3CN(S(=O)(=O)CC(C)C)C[C@@H]32)C(=O)N1CC1CC1,5.74
15,CNC(=O)C(C)CN(C)C(=O)Nc1cc(-n2cccc2)ccc1F (stereo not given),4.281
16,CCCN(Cc1cccnc1)C(=O)C1CCS(=O)(=O)CC1,-18.37
17,Cc1nc(N2CCC(C(O)c3nccn3C)CC2)c2sccc2n1 (stereo not given),-1.351
18,O=C(O)C(F)(F)F.O=C(O)C(F)(F)F.c1cnn(Cc2cnc3n2CCN(CC2CCCCC2)C3)c1,-2.959
19,COc1ccc2c(c1)Cc1c-2nc(N)c(C#N)c1C1CCOC1 (stereo not given),55.98
20,Cc1cccc(C(=O)N(CCCO)S(=O)(=O)c2cccs2)c1,-17.59
21,COc1cc2c(cc1CNCc1cccnc1-n1cccn1)OC(C)C2.Cl (stereo not given),12.76
22,CCOc1c(Cl)cccc1NS(=O)(=O)c1cc(C)c(C(=O)O)s1,-12.6
23,COc1ccnc(N2CCCN(C(=O)CCc3cnn(C)c3)CC2)n1,-25.81
24,CC(NC(=O)c1ccnn1C)c1ccc(OCC2CC2)c(F)c1 (stereo not given),28.88
25,CCN1CCC2(C1)CN(S(=O)(=O)c1cn(C)cn1)C2.O=C(O)C(F)(F)F.O=C(O)C(F)(F)F,110.7
26,O=C(NCC1CC1)[C@H]1CN(Cc2nccs2)C[C@H]2OCC[C@@H]12.O=C(O)C(F)(F)F,-15.61
27,NC(=O)NC(=O)CCSc1ccccc1Cl,-10.1

row,SMILES,Percent Effect [%]
1,CCc1nc(CN2CCCC(N(C)Cc3cnc(C)s3)C2)no1 (stereo not given),-6.39
2,Cn1cc(C2CN(C(=O)Cc3coc(-c4ccccc4)n3)CCO2)cn1 (stereo not given),-11.89
3,Cn1cc(NC(=O)CCc2ccsc2)ccc1=O,-1.148
4,CCC(=O)NC(CC(C)C)c1cccs1 (stereo not given),11.67
5,C1CN(CCN2CCOCC2)CCN1,96.42
6,Cc1nn(C)c(C)c1CN1CCCC1c1nccc(CN(C)C)n1 (stereo not given),96.16
7,CNS(=O)(=O)c1ccc(CNC(=O)c2cc(C)no2)cc1,3.551
8,N#Cc1cc(NS(=O)(=O)c2ccc(C(=O)O)cc2F)ccc1F,-1.66
9,CC(C)(C)CNC(=O)CNC(=O)C1CC1,-0.05069
10,Cc1ccc([C@@H]2CN(S(=O)(=O)Cc3ccccc3)C[C@H]2N(C)C)cc1,2.624
11,CN(C)c1ccc(CC(=O)N2C[C@H](C3CC3)[C@@H](N)C2)cc1,-4.487
12,CC(C)OCCOCc1cccc(NC(=O)NCc2ccccn2)c1,14.04
13,O=C(O)C(F)(F)F.O=C(c1ccnnc1)N1C[C@@H]2C[C@@H](c3nc(C4CC4)cs3)O[C@@H]2C1,114.8
14,C/N=C1\c2cc3cc(OC)ccc3n2CCN1C.Cl,97.02
15,CC(=O)NCC1CCN(c2cc(C(C)C)nc3ccnn23)CC1,-0.4994
16,COCc1nccc(C2CCCN(Cc3cccc(F)c3)C2)n1 (stereo not given),-13.68
17,Cn1ccnc1-c1ccc(NCCC2COc3ccccc3O2)nn1 (stereo not given),7.675
18,O=C(COC[C@@]12CCC[C@@H]1CN(C1CCC1)C2)N1CCCC1.O=C(O)C(F)(F)F,106.1
19,COCCNS(=O)(=O)c1ccc(CNc2ncccc2C#N)cc1,18.7
20,Cc1nc(C)n(CC2CN(c3ccc(C#N)cn3)CCO2)n1 (stereo not given),-2.345
21,Cc1c[nH]c(CN(C)C(=O)CCn2cnc3ccccc32)n1,-8.611
22,CCN1CCCC1CNCc1cc2cc(OC)c(OC)cc2[nH]c1=O (stereo not given),127.9
23,Cc1noc2ncc(C(=O)NCC3CCN(C(C)C)C3)cc12 (stereo not given),-9.955
24,O=C(O)C(F)(F)F.O=C([C@@H]1CCO[C@@H]2CCN(CCc3ccccc3)C[C@@H]21)N1CCCC1,117.3
